Out of some 54,000 sequences screened, about 4,000 (7.4%) were called active. No stated cut-off is given here; in the data, active = GI50 up to about 1.1 µM and inactive = higher. Not all results are given here. Results with a measured potency or affinity are listed apart.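 48-hour exposure; five concentrations; linearly interpolated endpoints. GI50 marks 50% less growth.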
Each substance was assayed on SNB-75 (assay: NCI tumour cell line growth inhibition, 48 h).

Row | Substance | GI50
1 | [Bis(aminomethyl)pentamethylenesilane]tetrachloropaltinum(IV), CHEMBL2146204 | 2.64 µM
2 | [Bis(aminomethyl)diethylsilane]tetrachloroplatinum(IV), CHEMBL2146203 | 3.8 µM
3 | CISPLATIN, CHEMBL11359 | 2.84 µM
4 | mu-(1,7-nanodiamine-N,N')bis-(cis-aminedichloroplatimum (II)), CHEMBL2146215 | 12.4 µM
5 | cis-Bis[[(trimethylsilyl)methyl]amino]tetrachloroplatinum(IV), CHEMBL2146191 | 15 µM
6 | [Bis(aminomethyl)ethylmethylsilane]tetrachloroplatinum(IV), CHEMBL2146192 | 3.53 µM
7 | [Bis(aminomethyl)dimethylsilane]tetrachloroplatinum(IV), CHEMBL2146190 | 11.5 µM
8 | [Bis(aminomethyl)pentamethylenesilane]dichloropaltinum(II), CHEMBL2146202 | 2.9 µM
9 | [Bis(aminomethyl)tetramethylenesilane]dichloropaltinum(II), CHEMBL2146205 | 29.5 µM
10 | [Bis(aminomethyl)dimethylsilane]dichloroplatinum (II), CHEMBL2146201 | 9.23 µM
11 | [Bis(aminomethyl)tetramethylenesilane]tetrachloropaltinum(IV), CHEMBL2146189 | 5.7 µM
